Out of some 39,000 compounds screened, about 3,300 (8.5%) were called active. This is one part of a sample in which actives are shown more often than they occur.
What follows are compounds tested on HepG2 (assay: cytotoxicity call (relative viability < 0.9)). Details: 10 µM.

Structure (SMILES) | cytotoxicity call
COc1ccc(S(=O)(=O)N[C@@H]2C=C[C@@H](CC(=O)N3CCN(c4ccccc4)CC3)O[C@H]2CO)cc1 | inactive
C[C@@H]1CN([C@@H](C)CO)C(=O)Cc2cc(NC(=O)Cc3ccccc3)ccc2O[C@H]1CN(C)Cc1ccc(Oc2ccccc2)cc1 | inactive
C[C@@H]1CN([C@@H](C)CO)C(=O)c2cc(NS(=O)(=O)c3ccc(Cl)cc3)ccc2O[C@@H](C)CCCCO[C@@H]1CN(C)C(=O)Nc1ccc(F)cc1 | inactive
C[C@@H]1CN([C@@H](C)CO)C(=O)c2cc(NC(=O)Cc3ccccc3)ccc2O[C@@H](C)CCCCO[C@@H]1CN(C)Cc1ccc(C(F)(F)F)cc1 | inactive
O=C(NCO)c1ccc([N+](=O)[O-])cc1 | inactive
C=CCSC1=N[C@@]2(COCc3ccc(OC)cc3)Oc3ccccc3[C@H]([C@H]2CO[Si](C)(C)C(C)(C)C)N1C(=O)c1ccccc1 | inactive
Cc1noc(C)c1S(=O)(=O)Nc1ccc2c(c1)CC(=O)N([C@H](C)CO)C[C@H](C)[C@H](CN(C)S(=O)(=O)c1ccc(Cl)cc1)O2 | inactive
C[C@@H]1CN([C@@H](C)CO)C(=O)c2cc(NC(=O)Nc3cccc4ccccc34)ccc2O[C@@H]1CN(C)CC1CCCCC1 | inactive
COc1cccc(C(=O)Nc2ccc3c(c2)C(=O)N(C)[C@@H]2CC[C@H](CC(=O)NCC4CC4)O[C@@H]2CO3)c1 | active
COc1cccc(NC(=O)N2C[C@@H](O)COC[C@H]3O[C@H](CC(=O)NC4Cc5ccccc5C4)CC[C@@H]32)c1 | inactive
CCOc1ccn(-c2ccc(F)cc2)c(=O)c1C(=O)Nc1ccc(Oc2ccnc(N)c2Cl)c(F)c1 | inactive
C[C@H](CO)N1C[C@H](C)[C@H](CN(C)C(=O)Nc2cccc3ccccc23)Oc2ccc(NC(=O)NC3CCCCC3)cc2CC1=O | inactive
C[C@H](CO)N1C[C@H](C)[C@H](CN(C)Cc2ccccc2)Oc2ccc(NC(=O)CCCCCC(=O)Nc3ccccc3N)cc2C1=O | inactive
C[C@@H]1CN([C@H](C)CO)S(=O)(=O)c2ccc(C#Cc3ccncc3)cc2O[C@@H]1CN(C)S(=O)(=O)c1ccc(F)cc1 | active
C[C@H](CO)N1C[C@H](C)[C@@H](CN(C)Cc2ccc(C(=O)Nc3ccccc3N)cc2)Oc2ccc(NC(=O)Nc3ccccc3)cc2CC1=O | inactive
N=C(N)NCCCC[C@@H]1NC(=O)CCSSC[C@@H](C(N)=O)NC(=O)[C@@H]2CCCN2C(=O)[C@H](Cc2c[nH]c3ccccc23)NC(=O)[C@H](CC(=O)O)NC(=O)CNC1=O | inactive
C[C@H](CO)N1C[C@H](C)[C@H](CN(C)Cc2ccc3c(c2)OCO3)OCCCC[C@H](C)Oc2ccc(NC(=O)C3CCCCC3)cc2C1=O | inactive
CNC(=O)C(=O)NC[C@H]1OCCN1S(=O)(=O)c1ccccc1 | inactive
C[C@H](CO)N1C[C@H](C)[C@@H](CN(C)S(=O)(=O)c2ccc(F)cc2)Oc2ccc(NS(=O)(=O)c3cn(C)cn3)cc2C1=O | inactive
COC(=O)C[C@@H]1CC[C@@H]2[C@H](COC[C@@H](O)CN2S(=O)(=O)c2cn(C)cn2)O1 | inactive
COc1ccc(NC(=O)Nc2ccc3c(c2)C(=O)N([C@H](C)CO)C[C@H](C)[C@@H](CN(C)C(=O)Nc2cccc4ccccc24)OCCCC[C@@H](C)O3)cc1 | inactive
C[C@@H]1CN([C@H](C)CO)C(=O)c2cc(NC(=O)Cc3ccccc3)ccc2O[C@H]1CN(C)Cc1ccc(Oc2ccccc2)cc1 | active
COC(=O)C1=CO[C@@H](O[C@@H]2O[C@H](CO)[C@@H](O)[C@H](O)[C@H]2O)[C@@H]2[C@@](C)(O)[C@@H](OC(=O)/C=C/c3ccc(O)cc3)C[C@]12O | inactive

Structure (SMILES) | cytotoxicity call
C[C@H](CO)N1C[C@H](C)[C@@H](CN(C)S(=O)(=O)c2cn(C)cn2)Oc2ccc(NS(C)(=O)=O)cc2C1=O | inactive
O=C1N[C@@H]2[C@@H]1[C@H]1C=C[C@H]2C1 | inactive
COc1ccc2c3c(n(c2c1)C)[C@H](CO)N(C[C@]13CN(C1)C(=O)c1ccncc1)C(=O)C1CCCCC1 | inactive
CO[C@@H]1CN(C)C(=O)c2cc(NC(=O)Nc3ccccc3F)ccc2OC[C@@H](C)N(Cc2ccccc2C(=O)O)C[C@H]1C | inactive
C[C@@H]1CN([C@H](C)CO)C(=O)c2cc(NC(=O)Nc3ccc(F)cc3)ccc2O[C@H]1CN(C)Cc1ccc(C(F)(F)F)cc1 | active
C[C@@H]1CN([C@H](C)CO)C(=O)c2cc(NC(=O)Nc3cccc4ccccc34)ccc2O[C@@H]1CN(C)CC1CCCCC1 | active
C[C@@H]1CN([C@@H](C)CO)C(=O)Cc2cc(NC(=O)Cc3ccccc3)ccc2O[C@H]1CN(C)C(=O)Nc1cccc2ccccc12 | inactive
OCCC[C@@H](O)c1ccc(OCCO)cc1 | inactive
C[C@H](CO)N1C[C@H](C)[C@@H](CN(C)C(=O)Nc2ccc3c(c2)OCO3)Oc2cc(C#Cc3ccncc3)ccc2S1(=O)=O | active
C[C@@H]1CN([C@H](C)CO)C(=O)c2cccc(NS(=O)(=O)c3cn(C)cn3)c2O[C@@H]1CN(C)C(=O)Nc1ccc(F)cc1 | inactive
C[C@@H]1CCCCO[C@H](CN(C)S(=O)(=O)c2ccc(F)cc2)[C@@H](C)CN([C@H](C)CO)C(=O)c2cc(NC(=O)c3ccccc3)ccc2O1 | inactive
N=C(N=C(N)N)NCCc1ccccc1 | active
CC(=O)O[C@H]1C[C@](C)(O)C2=C[C@@H](O)[C@@](C)(O)[C@@H]2[C@H]2OC(=O)[C@@H](C)[C@@H]21 | inactive
CCCNC(=O)N[C@H]1C=C[C@H](CC(=O)N2CCN(C)CC2)O[C@H]1CO | inactive
COc1ccc(S(=O)(=O)N(C)C[C@@H]2OCCCC[C@@H](C)Oc3ccc(NC(=O)Nc4ccc(F)cc4)cc3C(=O)N([C@@H](C)CO)C[C@H]2C)cc1 | inactive
COc1cc(CO)cc(I)c1O[C@H]1C=C(C(=O)NCCO)C[C@@H](NC2CCCCCC2)[C@@H]1O | active
COc1cccc(C#Cc2ccc([C@H]3[C@H](CO)N4C(=O)CN(S(=O)(=O)c5ccccc5C)C[C@@H]34)cc2)c1 | inactive
COc1ccc(CN(C)C[C@H]2OCCCC[C@H](C)Oc3ccc(NC(=O)Nc4ccc5c(c4)OCO5)cc3C(=O)N([C@H](C)CO)C[C@@H]2C)cc1 | inactive
O=C1CSCCN1 | inactive
C[C@@H]1CN([C@H](C)CO)C(=O)Cc2cc(NC(=O)CCC(F)(F)F)ccc2O[C@@H]1CN(C)Cc1ccc(Cl)c(Cl)c1 | inactive
CC(C)NCC(O)COc1cccc2ccccc12.Cl (configuration not stated) | active
C[C@@H]1CCCCO[C@H](CN(C)Cc2ccc(Cl)c(Cl)c2)[C@H](C)CN([C@@H](C)CO)C(=O)c2cc(NC(=O)NC3CCCCC3)ccc2O1 | inactive
CS(=O)(=O)Nc1ccc2c(c1)[C@H]1C[C@@H](CC(=O)NCC3CC3)O[C@H](CO)[C@H]1O2 | inactive

Structure (SMILES) | cytotoxicity call
Cc1noc(C)c1NC(=O)N(C)C[C@@H]1Oc2ccc(NC(=O)C3CC3)cc2CC(=O)N([C@@H](C)CO)C[C@H]1C | inactive
C[C@H](CO)N1C[C@H](C)[C@@H](CN(C)S(=O)(=O)c2ccc(F)cc2)Oc2ncc(-c3ccncc3)cc2C1=O | inactive
COc1ccc(S(=O)(=O)N(C)C[C@@H]2Oc3c(NC(=O)Nc4cccc5ccccc45)cccc3C(=O)N([C@@H](C)CO)C[C@H]2C)cc1OC | inactive
C[C@@H]1CN([C@H](C)CO)C(=O)c2cc(NC(=O)Cc3ccccc3)ccc2O[C@@H]1CN(C)Cc1ccc(Cl)c(Cl)c1 | inactive
COc1ccc(NC(=O)Nc2ccc3c(c2)C(=O)N([C@@H](C)CO)C[C@@H](C)[C@@H](CN(C)Cc2ccc(Cl)c(Cl)c2)OCCCC[C@H](C)O3)cc1 | inactive
COc1ccc(NC(=O)Nc2ccc3c(c2)CC(=O)N([C@H](C)CO)C[C@@H](C)[C@@H](CN(C)CC2CCCCC2)O3)cc1 | active
Cc1cc2nc3c(=O)[nH]c(=O)nc-3n(C[C@H](O)[C@H](O)[C@H](O)COP(=O)(O)O)c2cc1C | inactive
C[C@@H]1CN([C@@H](C)CO)C(=O)c2cc(NC(=O)Nc3ccc4c(c3)OCO4)ccc2O[C@@H](C)CCCCO[C@H]1CN(C)Cc1ccc2c(c1)OCO2 | inactive
Cc1noc(C)c1NC(=O)Nc1ccc2c(c1)C(=O)N([C@H](C)CO)C[C@@H](C)[C@H](CN(C)Cc1ccc(C(F)(F)F)cc1)O2 | inactive
C[C@@H]1CN([C@H](C)CO)C(=O)Cc2cc(NC(=O)CCC(F)(F)F)ccc2O[C@@H]1CN(C)Cc1ccc(C(F)(F)F)cc1 | inactive
COc1ccc2c3c([nH]c2c1)[C@@H](CO)N(C[C@]13CCN(CC1)S(=O)(=O)C)C(=O)Nc1ccc(cc1)F | inactive
C[C@@H]1CN([C@H](C)CO)C(=O)c2cc(C#Cc3cccc(F)c3)cnc2O[C@@H]1CN(C)CC1CCOCC1 | inactive
CC(C)N1C[C@H](C)[C@@H](CN(C)Cc2ccc(Oc3ccccc3)cc2)Oc2c(NC(=O)C3CCNCC3)cccc2C1=O | active
C[C@](N)(Cc1ccc(O)cc1)C(=O)O | inactive
CC(C)=CCC/C(C)=C/CC/C(C)=C/CCC(=O)OC/C=C(\C)CCC=C(C)C | inactive
COCC#Cc1cnc2c(c1)C(=O)N([C@@H](C)CO)C[C@@H](C)[C@@H](CN(C)C(=O)CCN1CCCCC1)O2 | inactive
C[C@@H]1CN([C@@H](C)CO)C(=O)c2cc(NC(=O)CCCN(C)C)ccc2O[C@@H]1CN(C)S(=O)(=O)c1ccccc1 | inactive
CCCNC(=O)Nc1ccc2c(c1)OC[C@@H](C)N(Cc1ccc(-c3ccccn3)cc1)C[C@@H](C)[C@H](OC)CN(C)C2=O | inactive
C=CC1CN2CCC1CC2C(O)c1ccnc2ccc(OC)cc12 (configuration not stated) | inactive
CC(C)Oc1cccc(CC(=O)N2CCC[C@](CC[N+]34CCC(c5ccccc5)(CC3)CC4)(c3ccc(Cl)c(Cl)c3)C2)c1 | inactive
C[C@@H]1CN([C@H](C)CO)C(=O)c2cc(NC(=O)CCC(F)(F)F)ccc2O[C@@H](C)CCCCO[C@H]1CN(C)Cc1ccc(Cl)c(Cl)c1 | active
